High-throughput results deposited in PubChem by National Center for Advancing Translational Sciences (NCATS).
The list is not random: actives were taken first. Their share in the collection is about 11%.
3T3 cytotox: Cytotoxic Profiling in NIH 3T3 Cell Line of Diverse Libraries Using Quantitative High-Throughput Screening | 94,000 compounds, 4.3% hits | NIH 3T3 viability, CellTiter-Glo ATP luminescence, 48-72 h | Potency, µM (top dose mostly 96.7 µM), without a hit: at the top dose activity change, negative = cytotoxicity, hits mostly inhibitors; further: nearly all actives have a fitted effect of over 55% in size
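Luminescent ATP readout (CellTiter-Glo, 10 min RT) after 48 or 72 hr compound exposure of NIH 3T3 cells seeded at 400 cells/well in 1536-well format; quantitative HTS.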
Luciferase inh: Firefly luciferase inhibition profiling of diverse chemical library using quantitative high-throughput screening | Luciferin 4-monooxygenase (Photinus pyralis), P08659 | Potency, µM (titrated, usually from 115 µM), usual class: inhibitors | AID 1347043, 2019 | purified P. pyralis luciferase, luminescence, biochemical | 76,000 compounds, 2.5% hits; further: nearly all actives have a fitted effect of over 65% in size
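Luminescence read by CCD imaging after purified firefly luciferase (10nM final) was added to substrate buffer holding 10uM D-luciferin and 10uM ATP, pH 7.5, pre-dosed with compound.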
HEK293 tox: Cytotoxic Profiling in HEK 293 Cell Line of Diverse Libraries Using Quantitative High-Throughput Screening; AID 1345083, 2018; Potency, µM (series often up to 115 µM), for the others: at the top dose activity change, negative = cytotoxicity, actives largely listed as inhibitors; HEK 293 viability, ATP luminescence (CellTiter-Glo), 48-72 h; 94,000 compounds, 6.6% hits; further: nearly all actives have a fitted effect of over 60% in size
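Read-out: CellTiter-Glo ATP luminescence. Cells: HEK 293, 250 cells/well. Exposure: 48 or 72 hr, 37 degree Celsius.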
NPR1 antag: Natriuretic polypeptide receptor (hNpr1) antagonism - Primary qHTS; 76,000 compounds, 1.6% hits; HEK293 hNpr1 GloSensor cGMP, ANP-stimulated luminescence; Potency, µM (doses to about 46.3 µM), without a hit: top-dose activity change, negative = inhibition, actives largely listed as inhibitors; AID 1347048, 2019; Atrial natriuretic peptide receptor 1 (Homo sapiens), P16066; calls by dose curve; further: nearly all actives have a fitted effect of over 60% in size
Target sequence (P16066 whole entry, looked up): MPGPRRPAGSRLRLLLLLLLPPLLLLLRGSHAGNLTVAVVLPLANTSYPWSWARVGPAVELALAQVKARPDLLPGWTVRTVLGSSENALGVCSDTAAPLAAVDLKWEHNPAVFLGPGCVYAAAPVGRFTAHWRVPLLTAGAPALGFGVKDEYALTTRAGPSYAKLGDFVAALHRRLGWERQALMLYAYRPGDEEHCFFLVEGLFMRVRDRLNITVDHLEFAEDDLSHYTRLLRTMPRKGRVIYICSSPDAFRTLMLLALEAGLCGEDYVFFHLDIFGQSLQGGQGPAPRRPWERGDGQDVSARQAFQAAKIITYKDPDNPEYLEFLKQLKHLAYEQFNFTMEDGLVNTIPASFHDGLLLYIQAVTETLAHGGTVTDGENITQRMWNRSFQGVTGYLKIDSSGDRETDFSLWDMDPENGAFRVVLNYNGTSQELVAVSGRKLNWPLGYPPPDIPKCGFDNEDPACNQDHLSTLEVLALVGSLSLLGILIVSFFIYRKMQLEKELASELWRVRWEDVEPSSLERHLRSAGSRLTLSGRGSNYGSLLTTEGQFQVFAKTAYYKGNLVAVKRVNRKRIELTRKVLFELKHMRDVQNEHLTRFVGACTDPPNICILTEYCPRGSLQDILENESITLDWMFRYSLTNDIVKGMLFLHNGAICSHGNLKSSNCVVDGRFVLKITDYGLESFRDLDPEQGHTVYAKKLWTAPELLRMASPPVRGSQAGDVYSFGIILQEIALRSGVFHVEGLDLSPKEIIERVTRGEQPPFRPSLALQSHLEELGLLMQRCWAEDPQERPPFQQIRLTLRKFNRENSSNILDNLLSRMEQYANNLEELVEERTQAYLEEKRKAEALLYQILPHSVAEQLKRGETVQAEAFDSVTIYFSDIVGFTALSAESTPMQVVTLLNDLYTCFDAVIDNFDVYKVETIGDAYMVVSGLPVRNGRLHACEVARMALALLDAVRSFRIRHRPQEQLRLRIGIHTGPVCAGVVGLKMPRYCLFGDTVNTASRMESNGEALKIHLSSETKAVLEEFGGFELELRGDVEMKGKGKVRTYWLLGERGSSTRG
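HEK293 cells stably expressing human Npr1 and cGMP GloSensor pGS-40F, loaded 2 h with 2% GloSensor reagent, given compound 30 min at room temperature. Luminescence read before and 20 min after 0.1 nM hNppA.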
An asterisk follows results filed as active; i = inactive; ? = inconclusive; / = no result given; [ ] = dose if it differs, or a comment. Unless noted, the call rests on the fitted dose curve; in most records, active means well fitted curve in the direction sought with a large enough effect; inconclusive means small, poorly fitted or top-dose-only effect, or another doubt; inactive means no such curve, though single readings can be large; an effect the other way counts as inactive or inconclusive. On the % scale 0 is the no-effect control and ±100 the full control effect; potency means the concentration at half of the fitted maximal effect.

SMILES	3T3 cytotox	Luciferase inh	HEK293 tox	NPR1 antag
Cn1nccc1CN1CCC2(COc3ccccc3C(=O)N2)C1 (centres undefined)	?	i	89.1µM*	6.8%[70.6 µM]
O=C(O)CCn1ncc2cc(OC3CCN(C(=O)Oc4ccccc4Cl)CC3)ccc21	8.91µM*	i	-25.9%	/
O=C(NCc1ccccc1F)c1ccc2c(c1)CN(Cc1ccc3c(c1)CCO3)CCO2	?	i	28.2µM*	-15.1%
O=C(NCC1CCCCC1)c1ccc2nc(-c3cccnc3)oc2c1	-22.5%[138 µM]	/	-13.0%[172 µM]	/
CN1CC(=O)N(c2ccccc2)Cc2c1ncnc2N1CCc2ccccc2C1	?	i	?	-3.6%
Cc1cc(C(=O)NC2CC2)c2c(C3CCNCC3)noc2n1	-5.3%	/	-1.8%	/
Cc1nc(N2CCC(NC(=O)c3ccccn3)CC2)cc(C(F)(F)F)n1	?	i	?	?
Cc1ccc(OC(=O)N2CCC(Oc3ccc4c(cnn4CCC(=O)O)c3)CC2)cc1	35.5µM*	i	-10.5%[172 µM]	4.4%[70.6 µM]
O=C(NCc1cccc(Cl)c1)c1cc(-c2cccs2)c2cccn2n1	?	/	28.2µM*	/
CC(=O)Nc1ccc(NC(=O)CN2C(=O)NC(c3ccc(C)cc3)C3=C2COC3=O)cc1 (centres undefined)	-21.0%	?	-6.7%	-10.3%
Cc1ccc(C(=O)NCCn2cccc2-c2nc(-c3ccccc3)no2)cc1F	-4.3%	i	-6.9%	1.0%
CC(c1nccs1)N(C)C(=O)c1csc2nc(-c3ccccc3Cl)cn12 (centres undefined)	50.1µM*	?	22.4µM*	-24.7%
COC[C@@H]1CN(Cc2cccc(C#N)c2)C[C@H]1c1ccncc1	?	i	-46.4%	0.5%
CC(=O)Nc1cccc(-c2cc(C(=O)NCc3c(C)cc(C)[nH]c3=O)c3c(c2)N(C(C)C)CCO3)c1	44.7µM*	i	?	1.0%
COc1ccc(C(=O)Nc2ccc3c(N4CCOCC4)ncnc3c2)c(C)c1	22.4µM*	?	?	-0.2%
COCCOCc1ccc(CC2CCN(C(=O)c3ccc(OC)cc3OC)CC2)cc1	?	/	31.6µM*	/
O=C(c1ccc2nc[nH]c2c1)N1CCCN(c2cc(-c3ccc(Br)cc3)[nH]n2)CC1	-25.4%	i	?	-16.7%
CO[C@H]1[C@H](NC(=O)c2cc3ccccc3n2C)c2ccccc2C12CCNCC2	22.4µM*	i	35.5µM*	2.6%
Cc1nn2c(c1-c1ccccc1C(C)C)N(C(=O)COc1ccccc1C(N)=O)CCC2	?	i	70.8µM*	-10.0%[70.6 µM]
Cc1cccc(-c2nocc2CCC(=O)NC2CCN(Cc3ccccc3)CC2)c1	?	31.6µM*	?	-18.9%
COCCN[C@@H]1C[C@@H]2c3[nH]c4ccccc4c3C[C@@H](C(=O)OC)N2[C@H](c2ccc(F)c(F)c2)C1	25.1µM*	i	22.4µM*	?
O=C1Cc2c(-c3ccc(N4CCOCC4)cc3)n[nH]c2CN1CCc1ccncc1	79.4µM*	?	-18.0%[172 µM]	-10.0%[70.6 µM]
COc1cccc(-c2cc(C(=O)N3CCC(C#N)CC3)c3cnn(C)c3n2)c1	-23.4%	/	-20.9%	/
O=C(N[C@H]1CO[C@H]2[C@@H]1OC[C@@H]2n1cc(-c2ccccc2)nn1)c1ccc(C(F)(F)F)cc1	?	i	39.8µM*	?
COc1ccc(CCN2CCC(CN(C)Cc3nc(C(C)C)cs3)CC2)cc1	?	i	31.6µM*	2.8%
SMILES	3T3 cytotox	Luciferase inh	HEK293 tox	NPR1 antag
CN(Cc1ccccc1)Cc1ccc(-c2ccccc2)cc1	-20.8%[138 µM]	i	?	0.0%[70.6 µM]
O=C(NCC1CC1)c1ccc2nnc(-c3cncc(Cl)c3)n2c1	-4.0%[138 µM]	/	0.1%[172 µM]	/
O=C(NCc1ccc(F)cc1)C1CCc2nnc(-c3ccc(F)cc3)n21 (centres undefined)	-8.8%[138 µM]	/	-25.5%[172 µM]	/
Cc1nnc(NC(=O)C2c3ccccc3C(=O)N(CC(C)C)C23CCCCC3)s1 (centres undefined)	i	i	2.4%	2.8%
COc1ccccc1NC(=O)Cc1cccn1-c1ccc(Cl)cc1	?	i	?	-20.7%
O=C(c1ccc2nc(-c3ccncc3)oc2c1)N1CCOCC1	-26.9%	/	-21.1%	/
COC(=O)c1cccc(NC(=S)N[C@H]2CO[C@H]3[C@@H]2OC[C@@H]3n2cc(CC3CCCCC3)nn2)c1	?	i	39.8µM*	?
O=C(c1ccc(F)cc1)N1CCCN(c2cc(-c3ccc(F)cc3)[nH]n2)CC1	-23.7%	i	?	-1.1%
C[S+](=O)([O-])N1CC2(CCN(Cc3cccnc3)C2)Cc2ccccc21 (centres undefined)	-5.6%	/	-21.7%	/
Cc1nc(C(=O)N2CCOc3c(O)cc(-c4cccc(Cl)c4)cc3C2)cs1	?	i	17.8µM*	?
CCc1ccc(C(=O)N2CCC3(CC2)N=C(c2ccc(C)cc2)NO3)cc1	-39.9%	39.8µM*	?	?
CCOc1ccc(-c2cc3c(=O)n(CCNC(=O)Cc4ccccc4C)ccn3n2)cc1	-15.5%	?	?	-23.9%
O=C1Cc2c(-c3ccc4c(c3)OCO4)n[nH]c2CN1CC1CCOCC1	10µM*	i	-28.0%[172 µM]	3.1%[70.6 µM]
Cc1ccc(NC(=O)Cn2c(N3CCCCC3)nc(C)c(C)c2=O)cc1C	?	i	22.4µM*	-1.1%
CCc1cccc2c(C(CC(=O)NCCOC)c3ccc(OC)cc3OC)c[nH]c12 (centres undefined)	-7.5%	i	?	3.2%
COCCCNC(=O)c1cc(-c2ccsc2)nc2c1cnn2C	?	/	0.4%[172 µM]	/
CC(C)(CC(=O)O)CC(=O)N[C@H]1C[C@H]2C(=O)Nc3ccccc3C(=O)N2C1	-25.0%[174 µM]	i	-13.4%[172 µM]	-4.5%[70.6 µM]
COc1ccc(NC(=O)c2nc(C(O)c3ccccc3)oc2C)cn1 (centres undefined)	-11.3%[138 µM]	i	?	3.9%[70.6 µM]
CC(C)N1C[C@@H]2C[C@H]1C(=O)N(Cc1ccc(OC(F)(F)F)cc1)c1ccccc1O2	?	i	70.8µM*	-25.2%[70.6 µM]
CCc1cccc(NC(=O)c2ccc3c(c2)N(C)C2CCCCCN2C3=O)c1 (centres undefined)	?	?	35.5µM*	-0.4%
O=C(c1cc(CN2CCOCC2)on1)N1CCC2(CC1)NCCc1c2[nH]c2ccccc12	-25.2%	i	31.6µM*	7.8%
CC(NC(=O)c1ccc(-c2nnc3ccc(NC(=O)C4CCC4)cn23)cc1)c1cccs1 (centres undefined)	?	i	?	-21.3%
O=C1CN(C(=O)c2ccc(F)cc2)CC(O)CN1Cc1ccc(Cl)cc1 (centres undefined)	?	/	-24.9%	/
CCCN1CCN(C(=O)C2(c3ccc(NC(=O)C(C)C)cc3)CCCCC2)CC1	3.1%	i	-4.4%	-1.0%
O=C(C1CCC1)N1CCCC(n2cc(-c3nc(-c4ccccc4)no3)nn2)C1 (centres undefined)	?	39.8µM*	?	?
Cc1ccccc1[C@H]1C[C@@H](O)[C@@H](O)[C@@H]1NC(=O)c1nc2ccccc2s1	?	i	?	-10.6%[70.6 µM]
Cc1nn(-c2ccccc2)c2c1C(C1CC1)N(C1CN([S+](=O)([O-])c3cccs3)C1)C2=O (centres undefined)	i	/	-2.5%	/
COc1ccc(C2=NOC3(CCN(Cc4ccc(F)cc4)C3)C2)cc1 (centres undefined)	?	i	79.4µM*	?
